Screening results as filed in PubChem.
Sampled rows, rich in hits. Any-hit rate of the full collection: about 10%.
JMJD2A Tudor = inhibitors of human JMJD2A Tudor domain; AlphaScreen JMJD2A-Tudor / H3K4me3 peptide binding; Potency, µM (series often up to 114 µM), actives largely listed as inhibitors; 390,000 tested, 4.4% active; AID 504339; also: nearly all actives have a fitted effect of over 50% in size
Six1-Eya2 inh = Six1/Eya2 interaction inhibition | 360,000 tested, 0.56% active | activity change, % (concentration not given with the values) | AlphaScreen GST-Six1/His-Eya2 binding, biochemical; stronger effect = lower value; in the data active = activity change below about -65%; inconclusive = mostly about -30% to -63%
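GST-Six1 + His-Eya2 (5X stock: 250/500 nM); Tris pH 8.0, 300 mM NaCl, 0.05% BSA, 0.02% Tween 20; GSH donor/Ni acceptor beads; 1 h 37 °C dark; AlphaScreen readout.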
BAZ2B inh = blocks human BAZ2B | AlphaScreen BAZ2B-H3K14Ac peptide displacement | Potency, µM (titrated, usually from 114 µM), usual class: inhibitors | 360,000 tested, 4.4% active; also: nearly all actives have a fitted effect of over 60% in size
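Multi-concentration screen (max 110 uM) measuring displacement of acetylated histone H3 peptide from BAZ2B by AlphaScreen, using 50 nM protein, 50 nM peptide and 10 ug/mL streptavidin donor plus Ni-chelate acceptor beads.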
CtBP-E1A blk = blocks the CtBP interaction with E1A. AID 651724. 340,000 tested, 0.49% active. activity change, % (concentration not given with the values). AlphaScreen GST-E1A/His-CtBP binding, 1536-well; stronger effect = lower value; in the data active = activity change below about -65%; inconclusive = mostly about -30% to -63%
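GST-E1A and His-tagged CtBP (125 nM each as 5X stock) were preincubated with pin-transferred compound for 2 h at 37 °C in the dark, then glutathione donor and nickel acceptor beads were added for 1 h before AlphaScreen reading.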
HP1b chromo inh = HP1-beta chromodomain-methylated histone interaction inhibition; P83916; AlphaScreen HP1-beta / biotin-H3K9me3 peptide binding; Potency, µM (series often up to 114 µM), hits mostly inhibitors; 390,000 tested, 0.56% active; AID 540317; also: nearly all actives have a fitted effect of over 70% in size
Target sequence (P83916 whole entry, looked up): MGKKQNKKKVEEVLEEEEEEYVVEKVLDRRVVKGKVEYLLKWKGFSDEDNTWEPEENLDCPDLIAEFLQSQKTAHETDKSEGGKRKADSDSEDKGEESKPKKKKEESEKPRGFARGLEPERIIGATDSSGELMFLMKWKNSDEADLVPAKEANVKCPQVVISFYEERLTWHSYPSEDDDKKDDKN
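Compound inhibition of the preformed complex between 50 nM HP1-beta and 50 nM biotinylated H3K9me3 peptide was read by AlphaScreen. Buffer was PBS pH 7.4 with 0.01% Tween-20. Incubations ran 30 min at room temperature, with 10 ug/mL donor/acceptor beads.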
G9a inh = inhibitors of human histone lysine methyltransferase G9a; AID 504332; 350,000 tested, 8.8% active; Q96KQ7; Potency, µM (titrated, usually from 102 µM), hits mostly inhibitors; G9a H3K9 monomethylation, AlphaScreen, 2 h; also: nearly all actives have a fitted effect of over 75% in size
Target sequence (Q96KQ7 913-1193 limits assumed): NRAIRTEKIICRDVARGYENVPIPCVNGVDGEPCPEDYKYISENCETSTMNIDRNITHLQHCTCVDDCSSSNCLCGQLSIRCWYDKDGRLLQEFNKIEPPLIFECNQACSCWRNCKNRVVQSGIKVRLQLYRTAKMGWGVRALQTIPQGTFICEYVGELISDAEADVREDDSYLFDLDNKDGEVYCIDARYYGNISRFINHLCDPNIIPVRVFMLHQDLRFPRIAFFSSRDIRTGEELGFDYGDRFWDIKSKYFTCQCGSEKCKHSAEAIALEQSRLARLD
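Signal arises when biotinylated H3K9 peptide, once monomethylated, bridges streptavidin donor and antibody-captured acceptor beads. Enzyme at 20 nM was preincubated 15 min with test compounds; peptide 500 nM and SAM 20 uM then reacted for 2 h.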
Hits are given with their value. Unless noted, calls follow the shape of the dose curve; as a rule, active = well fitted inhibition curve with a large enough effect; inconclusive = small, poorly fitted or top-dose-only effect; inactive = no such curve, though single readings can be large or run the other way.

`COc1cccc(C=C2SC(=S)NC2=O)c1` gave JMJD2A Tudor inactive, Six1-Eya2 inh inactive, CtBP-E1A blk inactive and HP1b chromo inh inactive.
Screening CCN1CCOC(CC(=O)Nc2ccc([N+](=O)[O-])cc2)C1=O (stereo not given) returned JMJD2A Tudor inactive, Six1-Eya2 inh inactive, BAZ2B inh inactive, CtBP-E1A blk inactive, HP1b chromo inh inactive and G9a inh inconclusive.
`CC(=O)Nc1ccc(S(=O)(=O)Nc2ccc3c(c2)CCC3)cc1` gave JMJD2A Tudor inactive, Six1-Eya2 inh inactive, BAZ2B inh inactive, CtBP-E1A blk inactive, HP1b chromo inh inactive and G9a inh 44.7µM.
O=C(CC1N=C2c3ccccc3N=C(SCC(=O)Nc3ccccc3F)N2C1=O)NCc1ccc2c(c1)OCO2 (stereo not given) was read as JMJD2A Tudor inactive, BAZ2B inh inconclusive, HP1b chromo inh inactive and G9a inh 13µM.
Cc1ccc(Cl)cc1NC(=O)c1cc2ccccc2cc1O was read as JMJD2A Tudor inactive, Six1-Eya2 inh inactive, BAZ2B inh inactive, CtBP-E1A blk inactive and HP1b chromo inh inactive.
`Cn1c(SCC(=O)NC2CCCCC2)nnc1-c1ccccn1` gave JMJD2A Tudor inactive, Six1-Eya2 inh inactive, BAZ2B inh 79µM, CtBP-E1A blk inactive, HP1b chromo inh inactive and G9a inh inactive.
Screening CN1CCN(Cc2cccc(Oc3ccccc3)c2)CC1 returned JMJD2A Tudor inactive, Six1-Eya2 inh inactive, BAZ2B inh inactive, CtBP-E1A blk inactive, HP1b chromo inh inactive and G9a inh 70.8µM.
For O=C(C1CCCN(Cc2ccccc2C(F)(F)F)C1)N1CCCCC1 (stereo not given) the results were JMJD2A Tudor 3.55µM, Six1-Eya2 inh inactive, BAZ2B inh 50.1µM, CtBP-E1A blk inactive, HP1b chromo inh inconclusive and G9a inh 5.01µM.
For CC(C)c1c(Cl)c(O)c(-c2ccccc2)c(=O)n1-c1ccc(F)cc1 the results were JMJD2A Tudor 20µM, Six1-Eya2 inh inactive, BAZ2B inh inactive, CtBP-E1A blk inactive, HP1b chromo inh inactive and G9a inh 44.7µM.
Nc1ccc(-c2nc3ccc(C(=O)O)cc3s2)cc1 was read as JMJD2A Tudor inactive, Six1-Eya2 inh inactive, BAZ2B inh inactive, CtBP-E1A blk inactive, HP1b chromo inh inactive and G9a inh 39.8µM.
Screening CCn1c(=O)cc(OCC(=O)NCc2ccc(F)cc2Cl)c2ccccc21 returned JMJD2A Tudor inactive, BAZ2B inh inactive, HP1b chromo inh inactive and G9a inh inactive.
Screening CCOC(=O)CC1(NC(=O)c2cc(COc3c(F)cccc3F)on2)CCCCC1 returned JMJD2A Tudor inactive, Six1-Eya2 inh inactive, BAZ2B inh inactive, HP1b chromo inh inactive and G9a inh inactive.
Screening COC(=O)c1ccccc1OCCCN(C)C returned JMJD2A Tudor 89µM, Six1-Eya2 inh inactive, BAZ2B inh 79µM, CtBP-E1A blk inactive, HP1b chromo inh inconclusive and G9a inh 8.9µM.
For Oc1ccc2ccccc2c1N=Nc1ccccn1 the results were JMJD2A Tudor 35µM, Six1-Eya2 inh -84, BAZ2B inh 4µM, CtBP-E1A blk -73, HP1b chromo inh 8.9µM and G9a inh 3.2µM.
CC(Oc1ccc(Cl)cc1)C(=O)Nc1ccc(S(=O)(=O)Nc2nccs2)cc1 (stereo not given) was read as JMJD2A Tudor inactive, Six1-Eya2 inh inactive, BAZ2B inh inactive, CtBP-E1A blk inactive, HP1b chromo inh inactive and G9a inh inactive.
`O=C(O)C1CCN(Cc2oc(CO)cc(=O)c2O)C1` (stereo not given) gave JMJD2A Tudor inconclusive, Six1-Eya2 inh inactive, CtBP-E1A blk inactive and HP1b chromo inh inactive.
CCc1ccc(NC(=O)Cn2c(=O)n(CCC(=O)NCCc3ccc(Cl)cc3)c(=O)c3ccccc32)cc1 was read as JMJD2A Tudor inactive, BAZ2B inh inactive, HP1b chromo inh inactive and G9a inh inactive.
`CCCN(CC(=O)Nc1ccccc1C)C(=O)c1ccc(N2CCCCC2)c([N+](=O)[O-])c1` gave JMJD2A Tudor inconclusive, Six1-Eya2 inh inactive, BAZ2B inh inconclusive, CtBP-E1A blk inactive, HP1b chromo inh inactive and G9a inh 50µM.
